Here are results for 33 molecules from PubChem BioAssay AID1053117 (Broad Institute, 2014).

Entries with a potency or affinity are not part of this list. The source made the active and inactive calls.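 How the source made its calls: active means compounds lowering cell ATP signal with a fitted half-effect dose at most twice the top valid dose; inconclusive means flat curve with 30 to 70% signal loss, or bad fit; inactive means wrong direction, flat within 30%, or weaker than limit.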

The test can be described thus: viability loss in HEK293 kidney cells – cell-based, cherry-picks, set 5, cytotoxicity control, dose response (AID 1053117).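 Further: more negative means greater loss of ATP signal and more cytotoxicity.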 As to conditions: HEK293T viability, CellTiter-Glo ATP luminescence, 72 h; series mostly up to 26 µM.
Regarding `O=C(Nc1ccccc1F)N1C[C@@H]2[C@H](c3ccccc31)[C@H](CO)N2C(=O)C1CCOCC1`, the outcome was inactive.

For `COc1ccccc1CNc1nc(NCc2cnc(C)cn2)c2sccc2n1`, the result was inactive.

For the molecule `CN1c2ccc(-c3ccccc3)cc2[C@@H]2[C@@H](CCN2C(=O)CN2CCOCC2)[C@H]1CO`, the outcome was inactive.

Turning to `C[C@@H]1CN([C@@H](C)CO)C(=O)c2cc(-c3ccncc3)cnc2O[C@@H]1CN(C)C(=O)Cc1cccnc1`, the molecule was classed as inactive.

Consider `COc1cccc(-c2ccc3c(c2)[C@@H]2[C@@H](CCN2S(=O)(=O)c2cccc(OC)c2)[C@@H](CO)N3)c1`, for which the call was inactive.

In the case of `C[C@@H]1CN([C@H](C)CO)C(=O)c2cccc(NC(=O)Nc3ccc(C(F)(F)F)cc3)c2O[C@H]1CN(C)C(=O)Nc1cccc2ccccc12`, the result was inactive.

For the molecule `COCC(C)n1c(SCc2nc(N)nc(Nc3ccccc3C)n2)nc2ccccc2c1=O` (stereo not drawn), the molecule was classed as inactive.

Turning to `N#C[C@@H]1[C@@H](c2ccccc2C2=CCCCC2)[C@@H](CO)N1S(=O)(=O)c1ccccc1`, the call was inactive.

Take `C[C@H](CO)N1C[C@H](C)[C@@H](CN(C)Cc2ccc(-c3ccccc3)cc2)Oc2ccc(NC(=O)CCCN(C)C)cc2C1=O`: the result was inactive.

In the case of `N#C[C@H]1[C@H](c2ccccc2C2=CCCCC2)[C@H](CO)N1S(=O)(=O)c1ccccc1`, the molecule was called inactive.

As for `COc1ccccc1CC(=O)OC(C)C(=O)Nc1ccc(S(=O)(=O)N2CCCCC2)cc1` (stereo not drawn), the molecule was called inactive.

For `O=C(Nc1cc(Sc2nc3ccccc3s2)cc([N+](=O)[O-])c1)c1ccccc1F`, the call was inactive.

In the case of `CN1c2ccc(-c3ccccc3)cc2[C@@H]2[C@@H](CCN2C(=O)CN2CCOCC2)[C@@H]1CO`, the result was inactive.

For the molecule `C[C@@H]1CN([C@H](C)CO)C(=O)c2cc(NC(=O)CCCN(C)C)ccc2O[C@@H]1CN(C)Cc1ccc(-c2ccccc2)cc1`, the call was inactive.

In the case of `CCCCOc1ccc(C(C)NC(=O)C2CCCN(S(=O)(=O)CCC)C2)cc1` (stereo not drawn), the outcome was inactive.

Take `Cc1ccc(CS(=O)Cc2ccc(C(=O)NC3CCCC(C)C3C)o2)cc1` (stereo not drawn): the call was inactive.

Regarding `CC(C)(C)[S@](=O)N1Cc2cc(C(=O)NCc3ccccc3F)nc(-c3cccc(-c4cncnc4)c3)c2[C@@H]1CCO`, the molecule was classed as inactive.

As to `CO[C@H]1CN(C)C(=O)c2cc(NC(C)=O)ccc2OC[C@@H](C)N(C(=O)CN2CCOCC2)C[C@H]1C`, the molecule was classed as inactive.

With `COC(=O)C[C@H]1CC[C@H]2[C@@H](COc3ccc(NC(=O)Cc4cccs4)cc3C(=O)N2C)O1`, the molecule was classed as inactive.

As to `CN(C)C(=O)c1ccc(-c2ccc3c(c2)[C@H]2[C@H](CCN2C(=O)c2ccc(F)cc2)[C@H](CO)N3C)cc1`, the call was inactive.

On to `Cc1ccc(S(=O)(=O)N2CC[C@H]3[C@H](CO)Nc4ccc(-c5cccc(C(=O)N(C)C)c5)cc4[C@H]32)cc1`, for which the result was inactive.

`CCOC(=O)c1cnc(SCc2nc(N)nc(Nc3ccc(OC)cc3)n2)nc1N`: the result was inactive.

For `C[C@H]1CN([C@@H](C)CO)C(=O)c2cc(-c3ccccc3)cnc2O[C@H]1CN(C)Cc1ccccc1`, the call was inactive.

On to `C[C@H](CO)N1C[C@H](C)[C@H](CN(C)C(=O)Nc2cccc3ccccc23)Oc2c(NC(=O)Nc3ccc(C(F)(F)F)cc3)cccc2C1=O`, for which the outcome was inactive.

`Cc1ccc(-c2nc3ncccc3o2)cc1NC(=O)c1ccco1`: the result was inactive.

Turning to `N#Cc1ccc(-c2ccc3c(c2)[C@@H]2[C@@H](CCN2S(=O)(=O)c2ccccc2F)[C@H](CO)N3)cc1`, the outcome was inactive.

`O=C(CSc1nc2ncc(Cl)cc2[nH]1)c1c[nH]c2ccccc12`: the molecule was called inactive.

As for `C[C@@H]1CN([C@H](C)CO)C(=O)c2cc(NC(=O)CCCN(C)C)ccc2O[C@H]1CN(C)Cc1ccc(-c2ccccc2)cc1`, the result was inactive.

With `C[C@H]1CN([C@@H](C)CO)C(=O)c2cc(NC(=O)CCCN(C)C)ccc2O[C@@H]1CN(C)Cc1ccc(-c2ccccc2)cc1`, the molecule was called inactive.

Regarding `CN(C)C(=O)c1ccc(-c2ccc3c(c2)[C@@H]2[C@@H](CCN2C(=O)c2ccc(F)cc2)[C@@H](CO)N3C)cc1`, the outcome was inactive.

For `Nc1nc(-c2cc3c(cc2Cl)OCCO3)cs1`, the result was inactive.

As for `C[C@H](O)C#Cc1ccc2c(c1)O[C@H](CN(C)C)[C@@H](C)CN([C@@H](C)CO)S2(=O)=O`, the outcome was inactive.

In the case of `CC1CN(C(=O)c2cc3c(=O)n4ccccc4nc3n2C)CC(C)O1` (stereo not drawn), the molecule was classed as inactive.
